Our source for the binding signal values is publication PMC3218832.

Targets include RELARELA (p65 homodimer) (Homo sapiens, UniProt Q04206 1-307); p50p50 homodimer (Homo sapiens, UniProt P19838 7-356); RELB subunit;p50 subunit (Homo sapiens;Homo sapiens, UniProt Q01201;P19838 120-401;7-356).
Holding throughout (assay): protein binding microarray; high values mean tight binding
Holding throughout (conditions): dsDNA, one strand shown

The target of a further test is T1, p52p52 homodimer (Homo sapiens, UniProt Q00653 4-332).
T1 sequence: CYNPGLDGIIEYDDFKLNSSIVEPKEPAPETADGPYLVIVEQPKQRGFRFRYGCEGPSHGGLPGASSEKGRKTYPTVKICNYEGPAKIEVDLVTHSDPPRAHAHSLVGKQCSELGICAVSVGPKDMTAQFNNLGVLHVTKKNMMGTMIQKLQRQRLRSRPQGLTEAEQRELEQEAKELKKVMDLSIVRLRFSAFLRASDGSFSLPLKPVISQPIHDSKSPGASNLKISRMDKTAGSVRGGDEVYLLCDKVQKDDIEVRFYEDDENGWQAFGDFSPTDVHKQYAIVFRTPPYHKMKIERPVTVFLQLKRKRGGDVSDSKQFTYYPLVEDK

Test [1] addresses RELA (p65) subunit of heterodimer;p50 subunit (Homo sapiens;Homo sapiens, UniProt Q04206;P19838 1-307;7-356).
In test [2] the target is RELA (p65) subunit of heterodimer;p52 subunit (Homo sapiens;Homo sapiens, UniProt Q04206;Q00653 1-307;4-332).
The target of another test is T2, RELB subunit;p52 subunit (Homo sapiens;Homo sapiens, UniProt Q01201;Q00653 120-401;4-332).
T2 sequence 1: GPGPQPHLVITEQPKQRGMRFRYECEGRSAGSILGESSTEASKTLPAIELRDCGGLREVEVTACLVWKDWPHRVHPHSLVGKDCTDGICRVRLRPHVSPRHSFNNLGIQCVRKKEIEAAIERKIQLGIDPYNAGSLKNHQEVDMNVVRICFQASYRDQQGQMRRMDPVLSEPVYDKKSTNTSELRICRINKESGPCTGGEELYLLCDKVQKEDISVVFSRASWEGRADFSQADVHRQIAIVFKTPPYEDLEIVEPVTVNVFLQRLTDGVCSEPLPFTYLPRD
T2 sequence 2: T1 sequence

Test [3] addresses C-Rel subunit;p50 subunit (Homo sapiens;Homo sapiens, UniProt Q04864;P19838 1-285;7-356).
For test [4], the target named is T3, C-Rel subunit;p52 subunit (Homo sapiens;Homo sapiens, UniProt Q04864;Q00653 1-285;4-332).
T3 sequence 1: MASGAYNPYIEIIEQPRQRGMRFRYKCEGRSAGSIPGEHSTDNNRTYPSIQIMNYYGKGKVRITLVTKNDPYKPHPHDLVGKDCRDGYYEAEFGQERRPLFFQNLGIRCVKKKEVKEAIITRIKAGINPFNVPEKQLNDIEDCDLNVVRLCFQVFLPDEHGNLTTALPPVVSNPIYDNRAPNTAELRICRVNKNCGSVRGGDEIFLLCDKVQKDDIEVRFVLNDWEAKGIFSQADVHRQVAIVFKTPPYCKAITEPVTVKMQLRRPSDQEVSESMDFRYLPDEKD
T3 sequence 2: T1 sequence

Sequence of p50p50 homodimer (P19838 7-356): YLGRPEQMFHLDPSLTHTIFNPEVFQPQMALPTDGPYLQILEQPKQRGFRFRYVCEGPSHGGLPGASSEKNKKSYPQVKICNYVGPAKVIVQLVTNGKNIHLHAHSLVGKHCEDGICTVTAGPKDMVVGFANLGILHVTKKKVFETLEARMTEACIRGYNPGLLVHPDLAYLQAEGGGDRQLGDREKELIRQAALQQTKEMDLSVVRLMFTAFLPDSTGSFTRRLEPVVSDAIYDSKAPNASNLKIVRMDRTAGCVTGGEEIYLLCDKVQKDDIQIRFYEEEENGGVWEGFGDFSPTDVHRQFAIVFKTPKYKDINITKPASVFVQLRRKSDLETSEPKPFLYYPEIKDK
Sequence of RELA (p65) subunit of heterodimer;p50 subunit (Q04206 1-307, chain 1 of 2): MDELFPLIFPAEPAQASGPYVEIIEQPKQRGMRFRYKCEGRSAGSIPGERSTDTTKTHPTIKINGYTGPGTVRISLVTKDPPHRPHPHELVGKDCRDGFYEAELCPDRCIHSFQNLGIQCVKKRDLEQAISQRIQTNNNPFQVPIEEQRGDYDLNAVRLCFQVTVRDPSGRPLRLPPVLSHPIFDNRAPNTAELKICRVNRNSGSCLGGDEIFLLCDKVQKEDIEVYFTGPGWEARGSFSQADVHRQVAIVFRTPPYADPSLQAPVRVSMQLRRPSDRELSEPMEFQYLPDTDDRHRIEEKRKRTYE
Sequence of RELA (p65) subunit of heterodimer;p50 subunit (P19838 7-356, chain 2 of 2): as the sequence (P19838 7-356) above
Sequence of RELARELA (p65 homodimer) (Q04206 1-307): as the sequence (Q04206 1-307, chain 1 of 2) above

For the sequence CGAGTAACCCC, the binding signal in the test with RELARELA (p65 homodimer) was -0.498 z-score; with p50p50 homodimer, -0.0762 z-score; with p52p52 homodimer, -0.149 z-score; in [1], -0.232 z-score; in [2], -0.211 z-score; with RELB subunit;p50 subunit, -0.188 z-score. The binding signal in the test with RELB subunit;p52 subunit is 0.213 z-score; in [3], -0.0464 z-score; in test [4], -0.115 z-score.

With CGGAGTATCCC, the binding signal is 0.97 z-score in the test with RELARELA (p65 homodimer); -0.805 z-score with p50p50 homodimer; -0.256 z-score with p52p52 homodimer; 0.294 z-score in test [1]; -0.0559 z-score in test [2]; -0.605 z-score with RELB subunit;p50 subunit. Besides, the values for the binding signal (with RELB subunit;p52 subunit; in [3]; in test [4]) were -0.711 z-score, -0.0452 z-score and -0.0756 z-score, respectively.

GGAGATATCCT: the binding signal was -0.481 z-score with RELARELA (p65 homodimer); -1.23 z-score with p50p50 homodimer; -0.703 z-score with p52p52 homodimer; -0.874 z-score in test [1]; -0.798 z-score in [2]; -1.04 z-score with RELB subunit;p50 subunit. The results for the binding signal (in the test with RELB subunit;p52 subunit; in test [3]; in test [4]) were -0.872 z-score, -1.35 z-score and -0.82 z-score, respectively.

AAGTGTATCCC: the binding signal is -0.0644 z-score with RELARELA (p65 homodimer); -0.719 z-score in the test with p50p50 homodimer; -0.379 z-score with p52p52 homodimer; -0.553 z-score in test [1]; -0.504 z-score in test [2]; -0.584 z-score in the test with RELB subunit;p50 subunit. Also, the figures for the binding signal (with RELB subunit;p52 subunit; in [3]; in test [4]) were -0.4 z-score, -0.695 z-score and -0.382 z-score, respectively.

Regarding CGATACCTCCC, the binding signal with RELARELA (p65 homodimer) is -0.139 z-score; with p50p50 homodimer it was -0.527 z-score; with p52p52 homodimer it was -0.392 z-score; in test [1], -0.477 z-score; in test [2], -0.641 z-score; in the test with RELB subunit;p50 subunit it was -0.466 z-score. The binding signal was -0.506 z-score with RELB subunit;p52 subunit, -0.897 z-score in test [3] and -0.543 z-score in [4].

As to GAGGAAATCCT, the binding signal was 0.229 z-score with RELARELA (p65 homodimer); -0.905 z-score in the test with p50p50 homodimer; -0.463 z-score with p52p52 homodimer; -0.399 z-score in test [1]; -0.425 z-score in [2]; -0.858 z-score in the test with RELB subunit;p50 subunit. Moreover, the binding signal in the test with RELB subunit;p52 subunit was -0.718 z-score; in test [3], -0.315 z-score; in test [4], -0.369 z-score.

For the sequence GAGGTTGCCCT, the binding signal with RELARELA (p65 homodimer) is -0.221 z-score; with p50p50 homodimer, -1.5 z-score; with p52p52 homodimer, -0.704 z-score; in test [1] it was -0.605 z-score; in test [2], -0.676 z-score; in the test with RELB subunit;p50 subunit, -0.817 z-score. In addition, the binding signal in the test with RELB subunit;p52 subunit was -0.624 z-score; in test [3] it was -0.77 z-score; in [4], -0.503 z-score.

Take AAATGGACCCC: the binding signal is -0.781 z-score with RELARELA (p65 homodimer); -0.458 z-score in the test with p50p50 homodimer; -0.348 z-score in the test with p52p52 homodimer; -0.532 z-score in [1]; -0.428 z-score in [2]; -0.448 z-score with RELB subunit;p50 subunit. Besides, the binding signal with RELB subunit;p52 subunit is -0.0987 z-score; in test [3] it was -0.615 z-score; in test [4], -0.473 z-score.

Regarding AAAATACCCCT, the binding signal is 1.01 z-score with RELARELA (p65 homodimer); 1.41 z-score in the test with p50p50 homodimer; 1.92 z-score with p52p52 homodimer; 1.65 z-score in test [1]; 1.8 z-score in test [2]; 1.63 z-score in the test with RELB subunit;p50 subunit. Further, the binding signal in the test with RELB subunit;p52 subunit turned out to be 2.25 z-score; in test [3] it was 1.26 z-score; in test [4], 1.95 z-score.

For CAGGTGTTCCC, the binding signal is 0.518 z-score in the test with RELARELA (p65 homodimer); 0.0166 z-score with p50p50 homodimer; 0.0698 z-score with p52p52 homodimer; -0.00537 z-score in test [1]; 0.153 z-score in test [2]; -0.0984 z-score with RELB subunit;p50 subunit. Also, the binding signal in the test with RELB subunit;p52 subunit was -0.0353 z-score; in test [3], 0.188 z-score; in [4] it was 0.359 z-score.

On to AAATAAACCCT, for which the binding signal in the test with RELARELA (p65 homodimer) is -0.478 z-score; in the test with p50p50 homodimer it was 0.0209 z-score; with p52p52 homodimer it was 0.172 z-score; in test [1], -0.112 z-score; in [2] it was 0.045 z-score; with RELB subunit;p50 subunit, -0.326 z-score. Further, the binding signal is -0.0813 z-score with RELB subunit;p52 subunit, -0.324 z-score in [3] and -0.00628 z-score in test [4].

With CAGTGTTTCCT, the binding signal with RELARELA (p65 homodimer) was 0.51 z-score; in the test with p50p50 homodimer, -0.616 z-score; with p52p52 homodimer, -0.52 z-score; in [1] it was -0.47 z-score; in test [2], -0.473 z-score; in the test with RELB subunit;p50 subunit it was -0.831 z-score. Also, the binding signal is -0.677 z-score with RELB subunit;p52 subunit, -0.349 z-score in test [3] and -0.285 z-score in test [4].

As to GGAGACGCCCT, the binding signal with RELARELA (p65 homodimer) was -0.954 z-score; with p50p50 homodimer, -1.6 z-score; with p52p52 homodimer, -0.72 z-score; in test [1], -0.832 z-score; in [2] it was -0.77 z-score; with RELB subunit;p50 subunit, -1.05 z-score. In addition, the figures for the binding signal (in the test with RELB subunit;p52 subunit; in test [3]; in test [4]) were -0.933 z-score, -1.16 z-score and -0.641 z-score, respectively.

For the sequence CGGAGGCCCCC, the binding signal is -1.02 z-score in the test with RELARELA (p65 homodimer); 0.282 z-score in the test with p50p50 homodimer; -0.0558 z-score with p52p52 homodimer; 0.494 z-score in [1]; 0.175 z-score in [2]; -0.0407 z-score with RELB subunit;p50 subunit. Moreover, the results for the binding signal (with RELB subunit;p52 subunit; in test [3]; in test [4]) were 0 z-score, 0.165 z-score and 0.393 z-score, respectively.

Regarding AAAATTTTCCT, the binding signal is 1.75 z-score with RELARELA (p65 homodimer); 0.214 z-score in the test with p50p50 homodimer; 0.0641 z-score with p52p52 homodimer; 0.434 z-score in test [1]; 0.225 z-score in test [2]; -0.311 z-score with RELB subunit;p50 subunit. The binding signal with RELB subunit;p52 subunit is -0.176 z-score; in [3], 0.47 z-score; in test [4], 0.322 z-score.
